Assay results published in PubChem BioAssay (Tox21).
Inconclusive results are not listed. Activity calls are given as the source filed them. The call rests on the fitted dose curve; in most records, active means well fitted cell-killing curve with a large enough effect in the repeat runs; inconclusive means weak or mixed curves, or effect the other way; inactive means flat fitted curve, though single readings scatter.

assay: qHTS RealTime-Glo MT Cell Viability Assay in HEK293 cells - 40 hour (AID 1224874); details: RealTime-Glo luminescence; max response: stronger effect = lower value; further: nearly all actives have a fitted effect of over 50% in size
Text: U.S. Tox21 Program National Center for Advancing Translational Sciences [NCATS] NIH Chemical Genomics Center [NCGC] U.S. Environmental Protection Agency [EPA] National Institutes of Environmental Health Sciences [NIEHS] National Toxicology Program [NTP] U.S. Food and Drug Administration [FDA] Tox21 Assay Overview: Measure of cell viability is critical in the cell-base assay. Analysis of cell viability is necessary for the characterization of cell responses to cytotoxic drugs and environmental stress. A RealTime-Glo MT Cell Viability Assay to monitor cell viability in real time of continues cell culture during 40 hours of compound treatment was used to screen Tox21 10K library compounds in Hek293 cells. The RealTime-Glo MT Cell Viability Assay is a nonlytic, homogeneous, bioluminescent method to measure cell viability in real time using a simple, plate-based method. The assay involves adding NanoLuc luciferase and a cell-permeant prosubstrate to cells in culture. Viable cells reduce the proprietary prosubstrate to generate a substrate for NanoLuc luciferase. This substrate diffuses from cells into the surrounding culture medium, where it is rapidly used by the NanoLuc Enzyme to produce a luminescent signal. The signal correlates with the number of viable cells, making the assay well suited for cytotoxicity studies.
Tox21 Assay Protocol Summary: The mixture of Hek293 cell suspension and reagents were dispensed at 600cells/6 ul/well in 1536-well tissue culture treated black solid bottom plates using a Multidrop dispenser. After the assay plates were incubated at a 37 C/5% CO2 incubator for 5 hours, 23 nL of compounds dissolved in DMSO, positive and negative controls was transferred to the assay plate by a pintool work station. The plates were incubated at 37 C for 40 hours. The luminescence intensity were measured at 0h, 8h, 16h, 24h, 32h and 40h time points using ViewLux plate reader during compound treatment.
On the % scale 0 is the no-effect control and ±100 the full control effect.

| SMILES | max response |
| --- | --- |
| CCCCCCCCCCC1CO1 (stereo not given) | 6.25% (inactive) |
| CCC(C(=O)NC(N)=O)c1ccccc1 (stereo not given) | 5.63% (inactive) |
| NS(=O)(=O)c1cc(C2(O)NC(=O)c3ccccc32)ccc1Cl (stereo not given) | 1% (inactive) |
| O=C(O)Cc1cc(I)c(Oc2cc(I)c(O)c(I)c2)c(I)c1 | 1.65% (inactive) |
| CO | 3.26% (inactive) |
| Oc1ccc2c(c1)OC[C@@H](N1CCC(O)(c3ccc(F)cc3)CC1)[C@H]2O | -13.9% (inactive) |
| CC1(C)OC(=O)Nc2ccc(Br)cc21 | 0.0036% (inactive) |
| CCc1cc(S(=O)(=O)O)c2cc(C(C)C)cccc1-2 | 7.39% (inactive) |
| Cc1ccc(N)cc1[N+](=O)[O-] | -16.8% (inactive) |
| Cc1ccccc1C(=O)O | -0.805% (inactive) |
| CCCCCCOC(=O)CC(CC(=O)OCCCCCC)(OC(=O)CCC)C(=O)OCCCCCC | 15.3% (inactive) |
| CC(=O)N[C@@H](CCC(N)=O)C(=O)O | -1.52% (inactive) |
| COc1ccc(NC(C)=O)cc1 | -7.34% (inactive) |
| C#CC(O)CCCCC (stereo not given) | 8.88% (inactive) |
| c1ccc(SCCSc2ccccc2)cc1 | 6.54% (inactive) |
| CCOC(=O)Nc1ccc2c(c1)N(C(=O)CCN1CCOCC1)c1ccccc1S2 | -6.68% (inactive) |
| CO[Si](CCCNCCC[Si](OC)(OC)OC)(OC)OC | 5.67% (inactive) |
| Oc1cc(O)c2c(c1)O[C@H](c1ccc(O)c(O)c1)[C@H](O)C2 | 0.448% (inactive) |
| CCCc1ccccc1O | -8.16% (inactive) |
| CCCCCCCCCCCCI | -9.8% (inactive) |

| SMILES | max response |
| --- | --- |
| CC(C=O)Cc1ccc(C(C)C)cc1 (stereo not given) | 18.5% (inactive) |
| Nc1ccc2cc(S(=O)(=O)O)ccc2c1 | -14% (inactive) |
| CN(C)C(=O)Nc1ccccc1 | 1.06% (inactive) |
| CC(C)COC(=O)c1ccccc1O | 7.83% (inactive) |
| C=C(C)[C@@H]1CCC2=CC(=O)C[C@@H](C)[C@]2(C)C1 | 3.58% (inactive) |
| CC/C=C\CCCCO | 1.83% (inactive) |
| COCc1ccc(COC)cc1 | 4.98% (inactive) |
| CC(C)[C@H](N)C(=O)OCCOCn1cnc2c(=O)[nH]c(N)nc21 | 9.28% (inactive) |
| CCCCNc1ccccc1 | 2.6% (inactive) |
| O=C(O)C1CCC1 | -0.0608% (inactive) |
| C=CC(=O)OCCCCCC | -6.6% (inactive) |
| CC(C)CCCC(C)NCCC(C)C (stereo not given) | 0.252% (inactive) |
| NCC[C@H](O)C(=O)N[C@@H]1C[C@H](N)[C@@H](O[C@H]2O[C@H](CN)[C@@H](O)[C@H](O)[C@H]2O)[C@H](O)[C@H]1O[C@H]1O[C@H](CO)[C@@H](O)[C@H](N)[C@H]1O | 5.14% (inactive) |
| NC(=O)c1ncn([C@@H]2O[C@H](CO)[C@@H](O)[C@H]2O)c1O | 9.45% (inactive) |
| NC(=O)CCCCC1CCSS1 (stereo not given) | 4.59% (inactive) |
| C=CC(=O)N1CCOCC1 | -1.69% (inactive) |
| CCCCCCCCCCCCCCC | 10.7% (inactive) |
| OC1OC[C@@H](O)[C@H](O)[C@H]1O (stereo not given in full) | 0.611% (inactive) |
| Nc1nc(F)nc2c1ncn2[C@@H]1O[C@H](CO)[C@@H](O)[C@@H]1O | -1.6% (inactive) |
| O=C1OC(=O)c2cc([N+](=O)[O-])ccc21 | 13% (inactive) |
